Screening results as filed in PubChem BioAssay.
Pf Dd2 inh – inhibitors of Plasmodium falciparum Dd2 growth; actives 4.3% (n = 120,000); Potency, µM (titrated, usually from 28.9 µM), for inactives: at the highest dose activity, negative = inhibition, most hits filed as inhibitors; P. falciparum Dd2 growth, SYBR Green, 72 h; active = well fitted inhibition curve with a large enough effect;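 note: plate controls were DMSO vehicle for no effect and reference drug for full effect; nearly all actives have a fitted effect of over 65% in size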
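Readout: SYBR Green fluorescence, 485 nm excitation, 535 nm emission, after ~16 h lysis at 37C. Before that, Dd2-infected red cells (2.5% hematocrit) grew 72 h with compound, 29 uM top final concentration.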
An asterisk follows results filed as active; i = inactive; [ ] = another dose, or the depositor's remark. The full list was thinned out, with hits kept by preference. Potency is the fitted concentration of half-maximal effect.

SMILES | Pf Dd2 inh
O=C(NCc1ccc(F)cc1)c1ccc(CSc2nc3ccncc3n2Cc2ccc(F)cc2)cc1 | 11µM*
CCCCNC(=O)Cc1csc2nc(C)c(-c3cc(C)n(-c4ccc(C)cc4)n3)c(=O)n12 | -8%
COc1ccc(C(=O)N2CCc3ccc(C(=O)NCc4cccs4)cc32)cc1 | -18%
COc1cccc(CC(=O)N2CCC[C@H]2C(=O)N2CCCCCCNC(=O)CC2)c1 | 12%
O=C1CC2CCN(C(=O)Cc3ccccc3)CC2CCN1 (stereo not given) | 133%[44.1 µM]
CCN1CC2(CCN(C(=O)c3ccc4c(c3)ncn4CCO)CC2)OC1=O | 2%
CC(=O)N1CC2(CCN(CC3CC3)CC2)Cc2ccccc21 | -14%[44.1 µM]
O=C(NC1CCCCC1)O[C@@H]1CO[C@H]2[C@@H]1OC[C@@H]2NC(=S)Nc1cccc2ccccc12 | i
CCNC(=O)N1CCCCCC1c1nc(C2CC2)no1 (stereo not given) | 29%
CN(C)C(=O)c1cccc2c1CCN2C(=O)c1ccc(F)cc1 | i
Cc1ccc(F)cc1NC(=O)c1cc(-c2ccc[nH]2)n[nH]1 | -14%
CC(C)Oc1ccc(C(=O)NCC(c2ccc(N(C)C)cc2)N2CCCC2)cc1 (stereo not given) | 10µM*
CC1CCN(S(=O)(=O)c2ccc3nc(Nc4cccc(C(F)(F)F)c4)ccc3c2)CC1 | 4.5µM*
CC(C)c1nnc(NC(=O)C2CC(=O)N(c3n[nH]c4cc(Br)ccc34)C2)s1 (stereo not given) | -5%
O=C(NCCc1cccnc1)c1ccc(-c2nnc3ccc(NC(=O)C4CCC4)cn23)cc1 | 0.4µM*
Clc1ccc(-c2cnc([C@@H]3COCCN3C3CCC3)[nH]2)cc1 | i
CCCn1ccnc1-c1c(-c2ccccc2)ncn1CCCC(=O)OC | 1%
COc1cc(C2c3c(-c4ccccc4O)n[nH]c3C(=O)N2Cc2ccco2)ccc1OCC(C)C (stereo not given) | 2.2µM*
Cc1ccc(NC(=O)[C@H]2CN(Cc3ccccc3)C[C@H]2C(=O)O)cc1 | -15%
Cc1cccc(C)c1NC(=O)Nc1csc2c1CCCC2 | -16%
Cn1nccc1C(=O)N[C@@H]1CN(Cc2ccccc2)C[C@H]1CO | 13µM*
CCN(CC)c1cc2c(cc1F)c(=O)c(S(=O)(=O)c1cccc(C)c1)cn2C | 9%
Cc1ccc(-n2c(/C=C\c3ccc(F)cc3)nc3ccccc3c2=O)cc1Cl | i
CC(=O)Nc1cc(C(=O)NCc2ccccc2C)c2ccc(C)nc2c1 | -22%
CCc1ccc(NC(=O)CC2C(=O)N(c3ccc(C)cc3)C(=O)N2C2CCCC2)cc1 (stereo not given) | 11µM*
SMILES | Pf Dd2 inh
O=C(COc1ccccc1)N1CC(F)(F)C[C@H]1c1nnc(C2CC2)o1 | 25%
COc1ccccc1-c1ccnc(N[C@H]2CO[C@H]3[C@@H]2OC[C@@H]3NS(=O)(=O)c2cccs2)n1 | -16%
CCN(CC)c1cc(CCC(=O)NCCOC)ccn1 | 3%
COc1ccc(-c2cn3c(n2)sc2cc(C(=O)NCc4ccccc4)ccc23)cc1 | 16%
CCCCN(CCCC)CCNC(=O)CN1C(=O)CSc2ccc(S(=O)(=O)N3CCCCC3)cc21 | i
COc1ccc(C(=O)NC(C(=O)N2CCCC2)C2CCN(C(=O)c3ccccc3)CC2)cc1 (stereo not given) | -22%
CCc1ccccc1NC(=O)CN1C(=O)c2cccnc2Sc2ccccc21 | -19%
Cc1cccc(-c2noc([C@@H]3Cc4nc[nH]c4CN3Cc3ccc(C(=O)O)cc3)n2)c1 | i
Cc1cccc(CN(CCN2CCCCC2)CC2CCCN(C3CCCC3)C2)n1 (stereo not given) | -1%
COc1ccc(CN2CC(Oc3ccccc3C(=O)NC3CC3)C2)cc1OC | i
CN1CC(=O)N(c2ccccc2F)Cc2c(NCCc3ccc(Cl)cc3)ncnc21 | i
O=c1cc(-c2ccccc2)c2cc(Cl)c3c(c2o1)CN(Cc1ccccc1)CO3 | 13µM*
Cc1cc(C)c(CNC(=O)c2cc(-c3ccccc3C)cc3c2OCCN3C(C)C)c(=O)[nH]1 | -17%
Cc1nc(C2(C)CCN(S(=O)(=O)c3c(C)noc3C)CC2)no1 | -8%
CCNC(=O)N1CCc2cc(OC)c(OC)cc2C1CNC(=O)CC(C)C (stereo not given) | 0%
COCCNC(=O)c1ccc(OC)cc1OC1CCN(Cc2cccc3cccnc23)CC1 | i
O=C(Nc1cccc(O)c1)c1cc(-c2ccccc2F)no1 | -13%
CN1C(=O)CCC2(CNC(=O)CC3CCCC3)CCCC=C12 (stereo not given) | -3%
COc1ccc(NC(=O)CC2C(=O)N(c3ccc(OC)cc3)C(=O)N2C2CCCCC2)cc1 (stereo not given) | i
COc1cccc(CN2Cc3nc(-c4cn[nH]c4)ccc3OCC2=O)c1 | -9%[44.1 µM]
CCN(CC)c1cc(C)c2cc(NC(=O)/C=C/c3cc(OC)c(OC)c(OC)c3)ccc2n1 | 1.1µM*
O=C(O)CCCC(=O)N1Cc2ccccc2CC2(CCCN(CC3CCCC3)C2)C1 (stereo not given) | 10%
CCN(C1CCOCC1)C1CN(C(=O)c2nccn2C)C1 | 8%
O=C(NCc1ccncc1)c1cn(C2CN(C(=O)Nc3ccccc3)C2)nn1 | 18%
Cc1nc(-c2c3n(c(=O)n(CC(=O)NCc4ccccc4)c2=O)CCCC3)no1 | 7%
SMILES | Pf Dd2 inh
CCc1cc2c(-c3ccccc3)cc(=O)oc2c2c1OCN(Cc1ccc(F)cc1)C2 | 3.5µM*
Cc1ccc(-c2noc([C@@H](N)CCCCN)n2)nn1 | -6%
CC(C)CC(=O)N1C[C@@H](Oc2cccnc2)C[C@H]1C(=O)NC1CC1 | 38%
Cc1ccc(CNC(=O)c2ccc3c(c2)N(Cc2cccc(Cl)c2)C(=O)CS3)cc1 | i
Cc1cc(C)cc(-c2ccccc2CN)c1 | 13µM*
O=C(Nc1cccc(Cl)c1)C1CCc2sc(C(=O)N3CCCC3)cc2C1 (stereo not given) | i
Cc1nc2cccnc2n1CC1CCCN(S(=O)(=O)c2ccc(CC(C)C)cc2)C1 (stereo not given) | 6.3µM*
COc1cc(CNC(=O)CN2CCCc3nc(C4CC4)ncc3C2=O)cc(OC)c1 | 22%
CN(Cc1cccc(-c2nn[nH]n2)c1)C(=O)C1CCCN(CC(N)=O)C1 (stereo not given) | -11%
Cc1cccc(-c2ccc3c(c2)C(=O)N2CC[C@H](NS(=O)(=O)c4cccs4)[C@H]2C(=O)N3)c1C | 10µM*
CC(C)(C)c1ccc(-c2noc(CNC(=O)CN3C(=O)CNC3=O)n2)cc1 | -9%
CC(C)(C)CN1CCC2(CC1)CN[S+](=O)([O-])c1cccnc1O2 | 8.9µM*
O=C(c1cc(-c2ccccc2)n[nH]1)N1CCC2(CC1)N=C(c1ccccc1)NO2 | i
CCCN1CCCCC12Cc1ccccc1CN(C(=O)CCCC(=O)O)C2 (stereo not given) | 5%
